Out of some 290,000 compounds screened, about 890 (0.31%) were called active. No stated cut-off is given here; in the data, active means inhibition mostly above about 52% (no sharp cut-off); inactive means mostly below about 76%. Shown is part of a subset that was picked to be rich in actives.
Test: inhibitors of HIV fusion peptide binding, primary screen, biochemical, uHTS, fluorescence dequenching (AID 1986)
Details: cell-free peptide binding, 30 min, stronger effect = higher value
[1] = measured here: repeat confirmation average inhibition, at 18.6 µM

Row | SMILES | inhibition (at 20 µM) | inhibition [1] [%]
1 | N#C/C(=C/c1ccc(N2CCOCC2)o1)C(=O)Nc1ccccc1 | 147% (inactive) | 
2 | O=C1C=C(N2CCCCCC2)C(=O)N1c1ccc(Cl)cc1 | -1.8% (inactive) | 
3 | C=CCNCCCCOc1ccccc1-c1ccccc1 | -2% (inactive) | 
4 | C=CCNC(=S)NNc1nc(N2CCCC2)nc(N2CCCC2)n1 | -0.8% (inactive) | 
5 | CN(C)N1C(N)=C(C#N)C(c2cccs2)C2=C1CC(C)(C)CC2=O (stereo not given) | -0.7% (inactive) | 
6 | O=C(Nc1cc(S(=O)(=O)N2CCCCC2)ccc1O)c1ccccc1NS(=O)(=O)c1ccc(F)c(F)c1 | 62.7% (active) | 
7 | Cc1ccc(-c2c(C#N)c(N)n(-c3ccccc3)c(=O)c2C#N)cc1 | -0.6% (inactive) | 
8 | CN(C)CCCN(C(=O)/C=C/c1cccs1)c1nc2c(F)cccc2s1 | 0.3% (inactive) | 
9 | CCCN(CCC)c1nc2c(C)cccn2c(=O)c1/C=C1/SC(=S)N(Cc2ccco2)C1=O | 49.5% (inactive) | 
10 | Nc1nc(-c2ccco2)c(-c2ccco2)s1 | 1.2% (inactive) | 
11 | CN(C)CCN(C(=O)/C=C/c1cccs1)c1nc2c(F)cc(F)cc2s1 | 56.7% (active) | 
12 | CCOC(=O)c1c(/N=C/C2=C(O)CC(C)(C)CC2=O)sc(C)c1C | 1.6% (inactive) | 
13 | O=C(Cc1ccc(Cl)cc1)NCC(=O)N1CCN(c2ccccc2)CC1 | 0.4% (inactive) | 
14 | O=C1C=C(Nc2ccc(Cl)cc2)C(=O)N1c1ccc(Cl)cc1 | 54.8% (active) | 
15 | COC(=O)CN1C(=S)N(c2ccc(OC)cc2)C(=O)/C1=C/c1ccc(OC)cc1 | -1.4% (inactive) | 
16 | N=C1S/C(=C\c2ccco2)C(=O)N1c1nccs1 | 51.1% (active) | 
17 | COc1c(/C=C2\SC(=Nc3ccccc3Cl)NC2=O)cccc1[N+](=O)[O-] | 20% (inactive) | 
18 | N/C(=N\NC(=O)c1cccs1)c1cc2ccccc2oc1=O | 1.8% (inactive) | 
19 | O=C(NC1CCCC1)C(c1ccncc1)N(C(=O)c1csnn1)c1ccc(F)cc1 (stereo not given) | 0.5% (inactive) | 
20 | CC1CCc2c(sc(NC(=O)C3c4ccccc4Oc4ccccc43)c2C(N)=O)C1 (stereo not given) | -1.5% (inactive) | 
21 | CCOC(=O)C(NC(C)=O)(Nc1ccc(S(=O)(=O)Nc2cc(C)on2)cc1)C(F)(F)F (stereo not given) | 3.7% (inactive) | 
22 | Cc1cc2c(cc1S(=O)(=O)N(C)Cc1ccccc1)OCC(=O)N2 | -2% (inactive) | 
23 | N=c1c(S(=O)(=O)c2ccc(Cl)cc2)cc2c(=O)n3ccccc3nc2n1CCc1ccccc1 | 84.1% (active) | 74.9
24 | C(=N\Nc1nc(N2CCCC2)nc(N2CCCC2)n1)/c1ccncc1 | -0.1% (inactive) | 
25 | Cc1cc2nc3s/c(=C/c4ccc(-c5ccccc5C(=O)O)o4)c(=O)n3c2cc1C | 116% (active) | 108

Row | SMILES | inhibition (at 20 µM) | inhibition [1] [%]
26 | O=C(O)c1cccc(N/N=C/c2ccc(OC(F)(F)F)cc2)c1 | 26.1% (inactive) | 
27 | CCOC(=O)C1CCN(C(=O)c2cc3cc4ccc(OC)cc4nc3o2)CC1 | -0.9% (inactive) | 
28 | N#Cc1c(N)sc2c1CCCCCC2 | -2% (inactive) | 
29 | Cc1ccc(N=Cc2cc(Cc3ccccc3Cl)cc([N+](=O)[O-])c2O)c(O)c1 | 64% (active) | 57.3
30 | Cc1c(C(=O)N(Cc2nccn2C)C(C)C)oc2c(F)cccc12 | -1% (inactive) | 
31 | CCN1CCN(S(=O)(=O)CC2(C)C3CCC2(C)C(=O)C3Br)CC1 (stereo not given) | -1.8% (inactive) | 
32 | Cc1ccc(N2CC(C(=O)Nc3nnc(SCC(=O)NCC4CCCO4)s3)CC2=O)cc1 (stereo not given) | 0.9% (inactive) | 
33 | COCCNC(=O)C(c1ccc(F)cc1)N(Cc1ccco1)C(=O)CCC(=O)Nc1ccccn1 (stereo not given) | -1.2% (inactive) | 
34 | Cc1c(NC(=O)c2ccc3c(c2)C(=O)N(Cc2ccco2)C3=O)cccc1C(=O)O | 6.1% (inactive) | 
35 | COc1ccc(C(C)=O)cc1CSc1nc2cc(C(=O)O)ccc2c(=O)n1Cc1ccccc1 | 62.4% (active) | 
36 | O=c1c2cccc3c(N4CCOCC4)ccc(c32)c2nc3ccccc3n12 | 113% (active) | 
37 | C/C(CC(=O)Nc1ccc(Cl)c(C(F)(F)F)c1)=N\NC(=O)c1cccc(O)c1 | 4.2% (inactive) | 
38 | CC(=O)Sc1nc(-c2ccccc2)[nH]c1S(=O)(=O)c1ccc(C)cc1 | 60.7% (active) | 
39 | Cc1nc(=O)c(-c2ccccc2)c(C)n1CCCCCC(=O)O | -2.3% (inactive) | 
40 | CCc1nnc(NS(=O)(=O)c2ccc(NC(=S)NC(=O)/C=C/c3ccc([N+](=O)[O-])cc3)cc2)s1 | 25.6% (inactive) | 
41 | N#C/C(=C\c1ccc(N2CCCCC2)o1)C(=O)Nc1cccc(Br)c1 | 21.6% (inactive) | 
42 | COC(=O)Nc1sc2c(c1C(N)=O)CCC(C)C2 (stereo not given) | 0.2% (inactive) | 
43 | CC(=O)Nc1sc(N/N=C\c2ccc(O)cc2)nc1-c1cccs1 | -0.1% (inactive) | 
44 | CCCC1=NN2C(=N)/C(=C\c3ccc(SCc4ccco4)o3)C(=O)N=C2S1 | -0.5% (inactive) | 
45 | N#Cc1c(NC(=S)NC(=O)c2ccccc2)sc2c1CCCC2 | 0.9% (inactive) | 
46 | CSCC[C@H](NC(=O)N1CCn2c1nc1ccccc12)C(=O)N1CCCCC1 | 1.5% (inactive) | 
47 | Cc1onc(-c2c(F)cccc2Cl)c1C(=O)OCC(=O)NC(N)=O | -0.8% (inactive) | 
48 | Cc1cccc(N=Nc2c(O)[nH]c3ccc(F)cc23)c1 | 95% (active) | 136
49 | CC(C)C(=O)NNC(=O)c1csc(-c2cccs2)n1 | 0% (inactive) | 
50 | CC(C)(C)NC(=O)NC(=O)COC(=O)c1ccco1 | 1.7% (inactive) | 

Row | SMILES | inhibition (at 20 µM) | inhibition [1] [%]
51 | N#C/C(=C\c1ccc(N2CCOCC2)o1)C(=O)NC1CCCCC1 | 66.5% (active) | 55.2
52 | O=C(Nc1ccc(Cl)cc1C(=O)O)c1ccc2c(c1)C(=O)N(Cc1ccco1)C2=O | 50% (active) | 
53 | O=C(N/N=C/c1cccs1)/C(=C/c1ccccc1)NC(=O)c1ccccc1 | 1.7% (inactive) | 
54 | CCCN1CCN(C(=O)CCn2c(=O)c3cccn3c3cccnc32)CC1 | 0.2% (inactive) | 
55 | Cc1ccc(-n2nc3c(c2NC(=O)c2ccc4c(c2)OCO4)CS(=O)C3)cc1 (stereo not given) | -0.3% (inactive) | 
56 | CCC(C)(C)NC(=O)CN(C(=O)C(=O)Nc1ccc2c(c1)OCCO2)N1CCOCC1 | 1.2% (inactive) | 
57 | CCCCc1ccc(-c2csc(/C(C#N)=C\c3ccco3)n2)cc1 | 58.3% (active) | 
58 | O=C(O)CCCN1C(=O)/C(=C/C=C/c2ccco2)SC1=S | 55.6% (inactive) | 27.4
59 | O=C(N/N=C/c1ccncc1)c1cc(C2CC2)nc2ccccc12 | -0.8% (inactive) | 
60 | O=C1/C(=C\c2ccco2)SC(=S)N1c1ccccc1 | 41.6% (inactive) | 
61 | COc1cc(/C=C2/C(=O)NN(c3ccccc3)C2=O)cc(Br)c1O | 34.5% (inactive) | 
62 | COc1ccc(/C=N\NS(=O)(=O)c2ccc(Br)cc2)cc1COc1ccccc1[N+](=O)[O-] | -1.1% (inactive) | 
63 | CC(C)=NNc1nc2sc3c(c2c(=O)[nH]1)CC(C)(C)OC3 | 6.1% (inactive) | 
64 | Cc1cc(Nc2ccccc2)n(C(=O)c2ccccc2)n1 | -3% (inactive) | 
65 | O=S(=O)(O)c1cc(O)c2c(O)c(N=Nc3cc(Cl)ccc3O)c(S(=O)(=O)O)cc2c1 | 55.7% (active) | 
66 | COC(=O)c1ccccc1NC(=O)COC(=O)[C@H](C)NC(N)=O | -2.5% (inactive) | 
67 | COc1ccccc1-c1ccc(/C=C2/C=C(C)OC2=O)o1 | 48.6% (inactive) | 
68 | CN(C)CCN(C(=O)/C=C/c1cccs1)c1nc2ccc(F)cc2s1 | -3.5% (inactive) | 
69 | COCCN(CCOC)Cc1c(O)ccc2c1O/C(=C\c1ccc(C)o1)C2=O | 27.4% (inactive) | 
70 | N#Cc1c(N)oc(-c2ccco2)c1-c1ccco1 | 2.6% (inactive) | 
71 | O=C(Nc1ccncc1)C1CC1c1ccccc1 (stereo not given) | -0.2% (inactive) | 
72 | Cc1ccc2c(c1)c(/C=C/c1cc[n+](C)cc1)c(C)n2C | 159% (inactive) | 
73 | CCc1ccc(/C=C/c2c[nH]c3ccccc23)[n+](CC)c1 | 2.5% (inactive) | 
74 | Clc1cccc(CN2CCN(c3nc4nonc4nc3NC3CC3)CC2)c1 | 3.4% (inactive) | 
75 | COc1ccccc1NC(=S)N=Nc1c(O)[nH]c2ccc(Br)cc12 | -1.3% (inactive) | 

Row | SMILES | inhibition (at 20 µM) | inhibition [1] [%]
76 | CN1C(=S)N(c2cccnc2)C(=O)/C1=C\c1ccc(N(C)C)cc1 | 6.7% (inactive) | 
77 | COc1cc(/C=N/NC(N)=O)ccc1OCC(=O)Nc1ccc(C)c(C)c1 | 11.1% (inactive) | 
78 | O=C(CCc1nc2ccccc2[nH]c1=O)N/N=C/c1ccccc1 | -0.5% (inactive) | 
79 | O=C(Nc1ccccc1)OC1C2CCC1C(N1CCCCC1)CC2 (stereo not given) | 1.6% (inactive) | 
80 | O=C(O)CCCCCN1C(=O)/C(=C\c2ccc(-c3ccc(Cl)cc3)o2)SC1=S | 82.2% (active) | 
81 | O=C(O)CCn1c(=O)n(CCC(=O)O)c(=O)n(CCC(=O)O)c1=O | 0.1% (inactive) | 
82 | COc1ccc(/C=C2\SC(=Nc3ccccc3OC)NC2=O)cc1 | 7.1% (inactive) | 
83 | Cc1ccc(S(=O)(=O)/N=C2/NC(=O)/C(=C/c3ccccn3)S2)cc1 | 13% (inactive) | 
84 | COc1cc(CNc2ccc(S(N)(=O)=O)cc2)ccc1OCC(=O)NC1CCCCC1 | -1% (inactive) | 
85 | COc1nc2ccccc2nc1OC | 0.6% (inactive) | 
86 | O=C(CSC1=NCCS1)N1CCCC1 | 4.9% (inactive) | 
87 | COc1ccccc1NS(=O)(=O)c1cccc(NC(=O)Nc2ccccc2)c1 | 1.4% (inactive) | 
88 | COc1ccccc1C(=O)Nc1ccc(C2=NNC(=O)CC2C)cc1 (stereo not given) | 1.5% (inactive) | 
89 | O=C(N/N=C\c1ccc2c(c1)OCO2)c1ccc(Cn2cc(Br)c([N+](=O)[O-])n2)o1 | -2.8% (inactive) | 
90 | CCOc1cc(/C=C2/C(=O)ON=C2C)cc(Br)c1O | 57.8% (active) | 51.8
91 | CCOC(=O)c1c(/N=C/C2=C(O)CCCC2=O)sc2c1CCCC2 | -0.2% (inactive) | 
92 | CN(CC(=O)Nc1ccc(C(N)=O)cc1)CC(=O)Nc1ccccc1Br | 0.7% (inactive) | 
93 | COc1cc(/C=C(\C#N)c2nc3ccccc3[nH]2)ccc1OC(=O)c1ccco1 | 61.1% (active) | 
94 | CC(C)CSC1=NSC2=NC(=O)/C(=C\c3coc4ccccc4c3=O)C(=N)N12 | 148% (inactive) | 
95 | CCC1(c2ccccc2)NC(=O)N(CC(=O)Nc2ccc(OC)nc2)C1=O (stereo not given) | 116% (active) | 
96 | Cc1cc(NC(=O)CCCC(=O)N(CC(=O)NC2CCCCC2)c2ccccc2)no1 | -0.7% (inactive) | 
97 | COC(=O)c1cc(C(=O)c2ccccc2)n2c(=O)/c(=C\N(C)C)sc12 | 2.2% (inactive) | 
98 | Cc1ccc(/C=N/NC(=O)c2cc3c(ccc4ccccc43)o2)o1 | -1.7% (inactive) | 
